Bioassay records from PubChem.
D1 antagonist: Antagonist of Human D 1 Dopamine Receptor: qHTS | activity change, negative = inhibition, % at 10 µM | D(1A) dopamine receptor (Homo sapiens), P21728 | AID 504652, 2011 | HEK293 TREx D1 cells, calcium flux, dopamine EC80; stronger effect = lower value | 3.2% of 360,000 active; in the data active = activity change below about -30%; note: % is set by controls: 0 for no effect and ±100 for the full control effect
Target sequence (P21728 whole entry, looked up): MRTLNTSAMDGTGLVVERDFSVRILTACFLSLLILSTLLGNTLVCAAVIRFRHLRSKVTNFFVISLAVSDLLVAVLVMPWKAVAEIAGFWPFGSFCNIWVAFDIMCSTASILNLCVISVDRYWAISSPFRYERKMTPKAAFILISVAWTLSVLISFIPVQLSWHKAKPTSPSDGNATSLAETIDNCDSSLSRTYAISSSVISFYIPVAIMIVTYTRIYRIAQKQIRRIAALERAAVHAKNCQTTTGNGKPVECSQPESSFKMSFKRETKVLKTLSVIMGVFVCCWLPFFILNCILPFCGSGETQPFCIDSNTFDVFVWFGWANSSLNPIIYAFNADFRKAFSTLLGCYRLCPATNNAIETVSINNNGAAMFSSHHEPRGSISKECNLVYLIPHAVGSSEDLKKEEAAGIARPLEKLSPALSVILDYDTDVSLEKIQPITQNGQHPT
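Compound effects on dopamine-evoked calcium signalling were measured in tetracycline-induced HEK293 Trex D1 cells. Dopamine at EC80 followed a 180 s compound pre-read, and fluorescence was tracked kinetically for 180 s more.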
D1 potentiator: Potentiators of Human D1 Dopamine Receptor: qHTS; 0.036% of 360,000 active; D(1A) dopamine receptor (Homo sapiens), P21728; potentiation, % at 10 µM; HEK293 TREx D1 cells, calcium flux, dopamine EC20 potentiation; in the data active = potentiation above about 30%; note: 0% is about no effect
TRHR PAM: qHTS for Small Molecule Agonists and Allosteric Enhancers of Human TRH Receptor: Primary Screen for Enhancers | 0.66% of 360,000 active | enhancement, % at 2 µM | TRHR cells, fluo-8 calcium fluorescence, EC20 TRH enhancement | AID 493056, 2011 | Thyrotropin-releasing hormone receptor (Homo sapiens), P34981; in the data active = enhancement above about 30%; note: 0% is about no effect
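TRHR-expressing cells loaded with fluo-8 calcium dye were read kinetically (ex 480/em 530) during compound addition, then stimulated with an EC20 of TRH (10 nM final). Enhancement of the Gq-mediated intracellular calcium response was scored.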
TRHR agonist: qHTS for Small Molecule Agonists and Allosteric Enhancers of Human TRH Receptor: Primary Screen for Agonists; TRHR cells, calcium flux fluo-8, FDSS agonist mode; 0.18% of 360,000 active; AID 493084, 2011; activation, % at 2 µM; note: 0% is about no effect
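Agonist-mode FDSS calcium read (Ex 480/Em 530, 1 s cycles) in 1536-well TRHR cells with fluo-8 dye, after 10-cycle baseline and 23 nL compound addition; TRH at EC20 (10 nM final) added afterwards for the enhancer phase.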
D1 agonist: Allosteric Agonists of the Human D1 Dopamine Receptor: qHTS. HEK293 T-REx D1 cells, calcium flux, agonist mode. activation, % at 2 µM. 1% of 360,000 active. AID 504660, 2011; note: 0% is about no effect
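Agonism was scored from calcium flux recorded over 180 s (1 read/s) after pintool compound addition, following a 10-cycle baseline. Cells were inducible force-coupled HEK293 TREx D1, plated overnight at 30 C and loaded with no-wash calcium dye.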
* marks the source's active call; other numbers are inactive results; ! = not confirmed by another sample. Compounds with a hit are over-represented: about 4.6% of the library has one in this group of screens. Cut-off read from the data, not from the text of the source, unless noted: active = activation above about 30%; inactive = the rest.

SMILES | D1 antagonist | D1 potentiator | TRHR PAM | TRHR agonist | D1 agonist
CCc1nn(CC(=O)NC(C)CC)c(=O)c2cc3c(OC)cccc3n12 (stereo unspecified) | 4 | -2 | 15 | 0 | 0
COc1cccc(NC(=O)Nc2nc(-c3ccc(OC)c(OC)c3)cs2)c1 | -40* | -8 | -3 | 0 | 8
O=C(NCc1ccc2c(c1)OCO2)c1cccc(S(=O)(=O)N2CCCC2)c1 | 8 | -2 | -1 | 0 | 0
O=C(CCC(=O)N1CCOc2ccccc21)NCc1cccnc1 | -7 | -4 | 0 | 0 | 1
Cc1ccc(-c2cc(C(=O)NCc3ccccc3)c3c(-c4ccc(C)cc4)[nH]nc3n2)cc1 | 14 | -2 | -3 | 1 | 9
COC(=O)c1ccccc1NC(=O)NC1CCCCC1 | -44* | -5 | 1 | 0 | 5
O=C(Nn1cnnc1)c1cc(-c2ccccn2)nc2ccccc12 | 13 | 0 | -4 | 0 | 0
CC(C)(C)c1ccc(-c2noc(CCC(N)=O)n2)cc1 | -40* | -10 | 2 | -1 | 20
Cc1ccc(-c2nnn(CC(=O)NC(=O)NC3CCCCC3)n2)cc1 | 5 | -7 | 5 | 0 | 5
N#C/C(=C\c1ccc[nH]1)C(=O)Nc1ccccc1Cl | 0 | -4 | 11 | 2 | 5
Cc1cccc(-c2nn3c(=O)cc(CN4CCN(C(=O)c5ccccc5Br)CC4)nc3s2)c1 | -34* | -5 | 2 | 0 | 0
COc1ccc(COC(=O)CCS(=O)(=O)c2ccc(C)cc2)cc1 | -44* | 1 | 4 | -1 | 7
CCOC(=O)C1CCN(C(=O)COC(=O)c2cccc(F)c2)CC1 | 0 | -2 | 36* | 0 | 5
CCN(CC)c1ccc2cc(C(=O)NCc3ccc(F)cc3)c(=N)oc2c1 | -29 | -11 | -2 | 34* | 170*
COc1cc(NC(C)=O)c2ncccc2c1NC(C)=O | -36* | 1 | -2 | 1 | 6
CCOC(=O)c1cc(-c2ccccc2)n(CCC(=O)Nc2ccc(C(F)(F)F)cc2)c1C | 2 | -6 | -4 | 11 | 85*
Cc1ccc(S(=O)(=O)N(CC(=O)Nc2ccc(C(N)=O)cc2)C(=O)N2CCN(C)CC2)cc1 | -13 | -7 | 4 | 0 | 2
CCOc1ccc(NC(=O)CN(C)C(=O)c2cc(-c3cccs3)nn2-c2ccccc2)cc1OCC | -57* | -4 | -4 | -1 | 1
O=C1COc2ccc(C(=O)COC(=O)Cc3ccc(Cl)cc3)cc2N1 | 1 | 4 | 36* | 1 | 6
COC(=O)c1sccc1S(=O)(=O)NC(C)c1cnn(-c2ccc(OC)cc2)c1C (stereo unspecified) | -50* | 1 | -1 | 0 | 3
C/C(N)=C(/C#N)C(=O)CSc1nnnn1-c1ccc(C)cc1 | -44* | -5 | -27 | 0 | 4
CC(C)C[C@H]1CN=C(Nc2ccccc2)N1CC1CCC(C(C)(C)C)CC1 (stereo partly specified) | 21 | 3 | 21 | 0 | 70*
CN(Cc1cc(-c2ccccc2)on1)C(=O)c1cc(COc2c(F)cccc2F)on1 | 1 | -2 | 34* | 0 | 12
COc1cccc(NC(=S)NC(=O)Cc2ccc(Cl)cc2)c1 | 0 | -6 | 2 | 4 | 68*
CCN(c1cccc(C)c1)S(=O)(=O)c1cc(Br)cc2c1N(C(C)=O)C(C)C2 (stereo unspecified) | -2 | 2 | 4 | 0 | 1
SMILES | D1 antagonist | D1 potentiator | TRHR PAM | TRHR agonist | D1 agonist
c1ccc(Cc2noc(CN3CCN(C4CCc5ccccc5C4)CC3)n2)cc1 (stereo unspecified) | 1 | 5 | -1 | 0 | 32*
CC(C)CC(OC(=O)CNC(=O)c1ccccc1)C(=O)Nc1cc(C(F)(F)F)ccc1Cl (stereo unspecified) | -27 | -2 | -8 | -2 | 5
COc1cc(C2CC(=O)Oc3c2c(=O)[nH]c2ccccc32)cc(OC)c1OC (stereo unspecified) | -8 | -2 | 31* | 0 | -1
O=C(CN1C(=O)NC2(CCCCCC2)C1=O)c1ccc(Cl)cc1 | -11 | -3 | 10 | 0 | 5
Cc1ccc(S(=O)(=O)c2nnn(-c3cccc(F)c3)c2N)cc1 | -33* | -1 | -3 | 0 | 10
COc1ccc(C2/C(=C(/O)c3ccc(C)cc3)C(=O)C(=O)N2CCCN2CCOCC2)cc1 (stereo unspecified) | -25 | 37* | -9 | 0 | 0
COc1ccc(/C=C2\N=C(SC)N(c3ccccc3OC)C2=O)cc1 | -34* | -8 | -6 | -1 | 14
COc1ccc(C(=O)N2CCc3cc(OC)c(OC)cc3C2COc2ccc3c(C)cc(=O)oc3c2)c(OC)c1 (stereo unspecified) | -2 | 2 | 24 | 0 | 2
CCc1ccccc1N(CC(=O)NCCc1ccccc1)C(=O)CCC(=O)Nc1ccccn1 | -30* | -12 | -2 | -1 | 40*
CC(=O)Nc1ccc(Sc2ncccc2C(=O)Nc2ccc(OC(F)(F)F)cc2)cn1 | -60* | 19 | 4 | 0 | 115*
Cn1c(=NC(=O)C2CC2)sc2cccc(F)c21 | -41* | -6 | 1 | 0 | 3
COc1ccccc1NC(=O)c1sc2nc(C)c(C(=O)Nc3ccc(C)cc3C)c(-c3ccc(C)o3)c2c1N | 22 | 2 | 6 | 6 | 12
CCCN1CCC(NC(=O)Nc2cc(Cl)ccc2OC)CC1 | -1 | 1 | -2 | 1 | 3
COC(=O)c1[nH]c2ccc(Br)cc2c1NC(=O)CN1CCCCC1CCO (stereo unspecified) | -41* | -4 | -5 | 0 | 1
Cc1ccc(CSCCNC(=O)c2ccc(N(C)S(=O)(=O)c3ccccc3)cc2)cc1 | -16 | -1 | -3 | 2 | 28
Cc1cc(OCC(=O)N2CCC(C(=O)O)CC2)c2c(C)cc(=O)oc2c1 | 17 | -3 | 1 | 0 | 1
Cc1ccc(/C=C/c2onc(C)c2S(=O)(=O)N2CCC(C(=O)N3CCN(c4cccc(C)c4)C(C)C3)CC2)cc1 (stereo unspecified) | 0 | 0 | -8 | 0 | 5
CCC(C(=O)NCCc1c[nH]c2cc(OC)ccc12)c1ccccc1 (stereo unspecified) | -80* | -2 | 3 | -1 | 2
Cc1ccc(-c2c(C)n3c4c(=O)n(C)c(=O)n(C)c4nc3n2CCCO)cc1 | 3 | -3 | -1 | -2 | -1
Cc1ccc2c(c1)c(=O)c(C(=O)c1ccc3c(c1)OCO3)cn2Cc1cccc(F)c1 | -66* | -3 | 4 | 0 | 2
COc1ccc(C(=O)NC(=S)Nc2ccc(CN3CCCCC3)cc2)cc1Cl | 8 | -5 | 2 | 1 | 9
COc1ccc(-n2nnc3c(SCC(=O)OCc4ccccc4)ncnc32)cc1 | -4 | -9 | 31* | 0 | 5
CCOc1ccc2nc(N3CCC(C(=O)NC4CCCCC4)CC3)sc2c1 | -3 | 0 | 0 | 0 | 9
O=C(O)c1ccccc1C(=O)Nc1ccc(Nc2ccc([N+](=O)[O-])cc2[N+](=O)[O-])cc1 | -12 | 3 | 35* | 0 | 0
